In PubChem BioAssay (NCATS) one finds Potency data, which are given here for 22 molecules.

Experiment [1] in a line: NS1 protein of Zika virus - qHTS assay to identify small molecule inhibitors in human HEK 293 cells (AID 1347053). Further: nearly all actives have a fitted effect of over 55% in size. Further: potency means the concentration at half of the fitted maximal effect. A digest of the protocol:
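HEK 293 cells pretreated with compound for 1 h, then infected with ZIKV MR766 (MOI 0.5) for 24 h at 37 C. NS1 detected by TR-FRET with two anti-NS1 antibodies; normalized to uninfected (0%) and infected (100%) wells.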

Experiment [2] is described as follows: qHTS of pediatric cancer cell lines to identify multiple opportunities for drug repurposing: Primary screen for TC32 cells (AID 1347089). Further: nearly all actives have a fitted effect of over 60% in size. A digest of the protocol:
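qHTS, TC32, 48 h drug treatment, CellTiter-Glo luminescence as a proxy for metabolically active cells; primary top concentration 46 µM (MIPE 11-pt, NPC 8-pt); confirmatory 11-pt.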

Experiment [3] can be described thus: qHTS of pediatric cancer cell lines to identify multiple opportunities for drug repurposing: Primary screen for SJ-GBM2 cells (AID 1347091). Further: potency means the concentration at half of the fitted maximal effect. A digest of the protocol:
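Viability measured as metabolically active cells via CellTiter-Glo luminescence following 48 hours of compound exposure, 11-point dilutions in confirmatory testing. 500-1,000 cells/well plated 5 hours before dosing; controls were DMSO and 2.3 µM bortezomib.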

Experiment [4] in a line: qHTS of pediatric cancer cell lines to identify multiple opportunities for drug repurposing: Primary screen for A673 cells (AID 1347092). Further: nearly all actives have a fitted effect of over 45% in size. Further: potency means the concentration at half of the fitted maximal effect. Put shortly:
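Luminescence from CellTiter-Glo, taken after 15 min at room temperature, served as the proxy for metabolically active cells following 48 h treatment. Both potency and efficacy were taken from curves fitted to the titration data.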

Experiment [5] can be described thus: qHTS of pediatric cancer cell lines to identify multiple opportunities for drug repurposing: Primary screen for SK-N-MC cells (AID 1347093). Further: potency means the concentration at half of the fitted maximal effect. A digest of the protocol:
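Metabolically active cells were quantified by ATP-dependent luminescence (CellTiter-Glo, 15 min at room temperature) following 48 h treatment. Cells had been plated at 500-1,000 per well and settled for 5 h beforehand.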

Results filed as inconclusive are left out. Activity calls are given as the source filed them. The call rests on the fitted dose curve; in most records, active means well fitted curve in the direction sought with a large enough effect; inconclusive means small, poorly fitted or top-dose-only effect, or another doubt; inactive means no such curve, though single readings can be large; an effect the other way counts as inactive or inconclusive.

For the molecule `CN[C@@H](C)C(=O)N[C@H]1CN(C(=O)CC(C)C)CC[C@H]2CC[C@@H](C(=O)NC(c3ccccc3)c3ccccc3)N2C1=O`, the Potency entry in experiment [1] and in experiment [2] was “inactive” throughout. The Potency is 0.935 µM (active) in experiment [3], 0.0074 µM (active) in experiment [4] and 0.372 µM (active) in experiment [5].
As to `NC(=O)NN=Cc1ccc([N+](=O)[O-])o1`, the Potency result in experiment [1], in experiment [2], in experiment [3] and in experiment [5] was “inactive” each time.
As for `CC(C)(C)COc1ccc(-n2cc(C(=O)O)cn2)cc1C#N`, the Potency result in experiment [1], in experiment [2], in experiment [3] and in experiment [4] was “inactive” each time.
For the molecule `CO[C@H]1C=CO[C@@]2(C)Oc3c(C)c(O)c4c(O)c(c5c(c4c3C2=O)NC2(CCN(CC(C)C)CC2)N=5)=NC(=O)C(C)=CC=C[C@H](C)[C@H](O)[C@@H](C)[C@@H](O)[C@@H](C)[C@H](OC(C)=O)[C@H]1C`, the Potency result in experiment [1], in experiment [2], in experiment [3], in experiment [4] and in experiment [5] was “inactive” throughout.
As to `CC1(C)CCC(CN2CCN(c3ccc(C(=O)NS(=O)(=O)c4ccc(NCC5CCOCC5)c([N+](=O)[O-])c4)c(Oc4cnc5[nH]ccc5c4)c3)CC2)=C(c2ccc(Cl)cc2)C1`, the Potency entry in experiment [1] and in experiment [2] was “inactive” in each case. Moreover, the results for the Potency in experiment [3], in experiment [4] and in experiment [5] were 2.96 µM (active), 18.7 µM (active) and 0.0074 µM (active), respectively.
`CC(C)(C)c1cc(C(=O)O)c(NC(=O)Nc2ccc3[nH]ncc3c2)s1`: the Potency entry in experiment [1], in experiment [2], in experiment [3] and in experiment [4] was “inactive” throughout. For the same molecule, in experiment [5], the Potency is 23.5 µM (active).
Regarding `C[C@H](NC(=O)C(=O)Nc1ccccc1C(C)(C)C)C(=O)N[C@@H](CC(=O)O)C(=O)COc1c(F)c(F)cc(F)c1F`, the Potency result in experiment [1], in experiment [2] and in experiment [3] was “inactive” throughout. The figures for the Potency in experiment [4] and in experiment [5] were 23.5 µM (active) and 5.9 µM (active), respectively.
In the case of `Cc1ccc(C(C)(O)c2nc3ccccc3s2)c(C)c1` (stereo unspecified), the Potency result in experiment [1] and in experiment [2] was “inactive” in each case. Besides, the Potency is 3.32 µM (active) in experiment [3] and 1.87 µM (active) in experiment [5].
As to `O=C(O)C=Cc1ccc(O)c(O)c1`, the Potency entry in experiment [1], in experiment [2] and in experiment [3] was “inactive” each time. In addition, the Potency in experiment [4] was 11.8 µM (active); in experiment [5] it was 2.64 µM (active).
Regarding `Cn1c(N2CCCCS2(=O)=O)nc(C(=O)NCc2ccc(F)cc2)c(O)c1=O`, the Potency entry in experiment [1], in experiment [2], in experiment [3], in experiment [4] and in experiment [5] was “inactive” each time.
In the case of `CC(C)(C)C(=O)Oc1ccc2c(c1)nc(NC(=O)c1cccc([N+](=O)[O-])c1)n2CCCO`, the Potency result in experiment [1] and in experiment [2] was “inactive” in each case. The Potency is 11.8 µM (active) in experiment [4] and 20.9 µM (active) in experiment [5].
In the case of `CC(C)C[C@H](CC(=O)O)C(=O)N[C@@H](Cc1c[nH]c2ccccc12)C(=O)N[C@@H](C)c1ccccc1`, the Potency result in experiment [1] and in experiment [2] was “inactive” in each case. For the same molecule, the Potency was 3.72 µM (active) in experiment [3], 1.87 µM (active) in experiment [4] and 1.66 µM (active) in experiment [5].
On to `O=c1c(-c2ccc(O)cc2)coc2cc(O[C@@H]3O[C@H](CO)[C@H](O)[C@H](O)[C@H]3O)ccc12`, for which the Potency result in experiment [1], in experiment [2], in experiment [3], in experiment [4] and in experiment [5] was “inactive” in each case.
Take `OC[C@H]1O[C@@H](Oc2cc(O)cc(C=Cc3ccc(O)cc3)c2)[C@H](O)[C@@H](O)[C@H]1O`: the Potency entry in experiment [1], in experiment [2] and in experiment [3] was “inactive” throughout. Besides, the Potency in experiment [4] was 9.35 µM (active).
For `O=C1c2c(O)cc(O)cc2O[C@H](c2cc(O)c(O)c(O)c2)[C@H]1O`, the Potency entry in experiment [1], in experiment [2] and in experiment [3] was “inactive” each time. Further, the Potency in experiment [4] was 14.8 µM (active); in experiment [5], 4.18 µM (active).
`CC=C(C)C(=O)O[C@H]1C(C)=C[C@]23C(=O)[C@@H](C=C(CO)[C@@H](O)[C@]12O)[C@H]1[C@@H](C[C@H]3C)C1(C)C`: the Potency was 11.8 µM (active) in experiment [1], 18.7 µM (active) in experiment [3], 0.0148 µM (active) in experiment [4] and 4.69 µM (active) in experiment [5]. The Potency result in experiment [2] is “inactive”.
Regarding `CC(C)(C)OC(=O)N[C@H]1CCCCCC=C[C@@H]2C[C@@]2(C(=O)NS(=O)(=O)C2CC2)NC(=O)[C@@H]2C[C@@H](OC(=O)N3Cc4cccc(F)c4C3)CN2C1=O`, the Potency entry in experiment [1], in experiment [2], in experiment [3] and in experiment [4] was “inactive” in each case. Further, in experiment [5], the Potency is 29.6 µM (active).
As to `Nc1ncnc2c1ncn2[C@@H]1O[C@H](CO)C[C@@H]1O`, the Potency result in experiment [1], in experiment [2] and in experiment [3] was “inactive” in each case.
On to `Nc1ncnc2ccccc12`, for which the Potency entry in experiment [1], in experiment [2] and in experiment [3] was “inactive” in each case. In experiment [4], the Potency is 23.5 µM (active).
Take `Cc1ccc(/C=N/NC(=O)c2ccccc2Oc2ccccc2)o1`: the Potency result in experiment [1] and in experiment [2] was “inactive” in each case. Also, the values for the Potency in experiment [3] and in experiment [5] were 20.9 µM (active) and 16.6 µM (active), respectively.
Take `N[C@@]1(C(=O)O)CS(=O)(=O)[C@H]2[C@H](C(=O)O)[C@H]21`: the Potency entry in experiment [1], in experiment [2] and in experiment [3] was “inactive” in each case. Moreover, the Potency in experiment [4] was 1.87 µM (active); in experiment [5], 18.7 µM (active).
For `CCC(=O)NC[C@H](Cc1ccc(OCCc2nc(-c3ccccc3)oc2C)cc1)NC(C)=CC(=O)c1ccc(C(F)(F)F)cc1`, the Potency was 16.6 µM (active) in experiment [1], 3.32 µM (active) in experiment [3], 1.87 µM (active) in experiment [4] and 2.35 µM (active) in experiment [5]. The Potency result in experiment [2] was “inactive”.
